From PubChem BioAssay
Most compounds without a hit are left out; they make up all but 9.5% or so of the library.
RE007 growth inh: less growth of the S. pombe RE007 Vpr strain; AID 651644; Potency, µM (top dose mostly 92.2 µM), most hits filed as inhibitors; S. pombe RE007 Vpr strain, BacTiter-Glo ATP luminescence, 24 h; 360,000 compounds, 0.21% hits; active means well fitted falling curve with a large enough effect; inconclusive means small, poorly fitted or top-dose-only effect; inactive means no such curve, though single readings can be large or run the other way; further: nearly all actives have a fitted effect of over 50% in size
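Fission yeast RE007 carrying one integrated HIV-1 vpr copy, seeded at OD 0.01 in PMG+AL medium with 23 nL pinned compound. Grown 24 h at 30 degrees; viability read by BacTiter-Glo luminescence after 5 min.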
Pf growth 96h: P. falciparum growth inhibition at 96 hour, primary screen for plastid delayed-death inhibitors | P. falciparum luciferase reporter growth, 96 h | Potency, µM (series often up to 28.7 µM), hits mostly inhibitors | 320,000 compounds, 6.9% hits; active means well fitted inhibition curve with a large enough effect; inconclusive means small, poorly fitted or top-dose-only effect, or another doubt; inactive means no such curve, though single readings can be large or run the other way
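P. falciparum expressing integrated firefly luciferase, in erythrocytes at 2% hematocrit, 0.05% parasitemia, incubated with compounds 96 h at 37 C, 5% CO2. Growth inhibition read as loss of luminescence; two-generation exposure targets delayed-death apicoplast inhibitors.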
SARS PLpro yeast: inhibitors of SARS-CoV papain-like protease in yeast | S. cerevisiae expressing SARS-CoV PLpro, growth rescue | Potency, µM (series often up to 32.9 µM), most hits filed as activators | 330,000 compounds, 0.19% hits | AID 485353; further: nearly all actives have a fitted effect of over 55% in size
NS1 function inh: influenza NS1 inhibition; Potency, µM (series often up to 46.1 µM); AID 2326; 270,000 compounds, 0.4% hits; further: actives are rising curves; nearly all actives have a fitted effect of over 50% in size
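Compounds were scored for reversing the slow growth caused by influenza A NS1 in S. cerevisiae, measured by optical density at 600 nm. Assay medium contained 2% galactose at pH 6.0; NS1-free yeast of the same strain were the positive control.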
Pf growth 48h: P. falciparum growth inhibition at 48 hours (one generation) | P. falciparum luciferase growth in erythrocytes, 48 h | Potency, µM (doses to about 28.7 µM), actives largely listed as inhibitors | 310,000 compounds, 5.9% hits; active means well fitted inhibition curve with a large enough effect; inconclusive means small, poorly fitted or top-dose-only effect, or another doubt; inactive means no such curve, though single readings can be large or run the other way
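Growth was read as firefly luciferase luminescence after a 48 h, 37 C, 5% CO2 exposure of compounds to reporter-bearing P. falciparum cultures (0.1% parasitemia, 2% hematocrit final) in Albumax-supplemented RPMI 1640.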
A number is an active result; n = inactive; u = inconclusive; x = not tested or not shown. Unless noted, the call rests on the fitted dose curve.

SMILES | RE007 growth inh | Pf growth 96h | SARS PLpro yeast | NS1 function inh | Pf growth 48h
Cc1ccccc1C(=O)N/N=C/c1cccc2ccccc12 | n | u | n | n | u
COc1cc(CN2CCNC(=O)C2CC(=O)N2CCCN(C(C)=O)CC2)cc(OC)c1 (stereo unspecified) | n | n | n | n | n
CC(=O)O[C@@H](C)C[N+](C)(C)C | x | n | x | x | n
CC1(C)OC(=O)C2=C(C[C@@H](CCc3ccccc3)O[C@@H]2c2ccc(Cl)cc2)O1 | n | x | x | x | x
CC(C)(C)c1ccc(S(=O)(=O)NCC(=O)N2CCCC2)cc1 | n | u | n | n | n
COc1ccc(C(CNC(=O)c2cc(S(=O)(=O)N3CCCCC3)ccc2C)N2CCCC2)cc1 (stereo unspecified) | n | x | x | x | x
CCc1nnc(NS(=O)(=O)c2ccc(NCc3cc(Br)ccc3O)cc2)s1 | n | n | n | n | n
CCOc1ccc(C2=Nn3c(nnc3-c3ccc(OC)cc3)SC2)cc1 | n | u | n | n | 15µM
Cc1ccc(-c2csc3ncnc(Sc4nnc(CN5CCCCCC5=O)o4)c23)cc1 | n | 15µM | n | n | 12µM
CC(=O)OCCCCCCCCCCC[N+]1(C)CCCCC1 | n | n | n | n | u
COc1ccc(CC(=O)Nc2ccc(S(=O)(=O)N3CCCC3)cc2)cc1OC | n | x | n | x | x
CC12CC3(C)CC(C)(C1)CC(C(=O)NC(=S)N1CCCC1)(C2)C3 | n | u | n | x | 6.57µM
Cc1cccc(C)c1-n1c(SCC(=O)N2CC(=O)Nc3ccccc32)nc2ccccc2c1=O | n | n | n | u | 13µM
CCOC(=O)N1CCN(CCC(=O)Nc2ccc(C)cc2)CC1 | n | u | n | n | n
Cc1ccc(-c2noc(CCC(=O)Nc3ccc4c(c3)OCO4)n2)cc1 | n | 2.3µM | n | n | n
COc1ccccc1CN(C)C(=O)c1cc(S(=O)(=O)N2CCCCCC2)ccc1OC | n | x | x | x | x
CCOc1ccccc1CNC(=O)Cn1ccc2cc(S(=O)(=O)N3CCCC3)ccc21 | n | 13µM | n | n | u
C=CCN(C(=O)c1csnn1)C(C(=O)NCc1ccc(F)cc1)c1cccs1 (stereo unspecified) | n | n | n | n | n
COc1ccc(N(CC(=O)NCCC2=CCCCC2)S(C)(=O)=O)cc1 | n | x | n | n | n
Cc1cc(Nc2nnnn2-c2ccccc2)n(-c2ccccc2)n1 | n | 9.3µM | n | n | n
Clc1ccc2[nH]c3c(NCCCN4CCOCC4)ncnc3c2c1 | n | n | n | n | 0.41µM
CCc1nnc(NC(=O)C2CCCN(c3nc(C)cc(C)n3)C2)s1 (stereo unspecified) | n | 4.7µM | n | n | n
O=C(Nc1ccncc1NC(=O)c1cccc([N+](=O)[O-])c1)c1cccc([N+](=O)[O-])c1 | n | 2.33µM | n | x | u
Cc1ccc(S(=O)(=O)NCC23C=CC(O2)C2C(=O)N(c4ccccc4)C(=O)C23)cc1 (stereo unspecified) | 8.9µM | x | n | n | n
COc1ccc(NC(=O)c2oc3ccc(S(=O)(=O)N4CCC5(CC4)OCCO5)cc3c2C)cc1 | n | n | n | 11µM | 3.7µM
SMILES | RE007 growth inh | Pf growth 96h | SARS PLpro yeast | NS1 function inh | Pf growth 48h
C[C@H](NC(=O)c1[nH]cnc1C(=O)Nc1ccc(CNC(=O)OC(C)(C)C)cc1)C(=O)OC(C)(C)C | n | 9.3µM | n | n | 13µM
C=CCc1cc(Cl)ccc1OCCCNC(C)C | n | n | n | n | u
CCN(CC(=O)Nc1ccc(NC(C)=O)cc1)C(=O)c1cc(-c2ccccc2Cl)nc2ccccc12 | n | x | x | x | x
O=C(Nc1ccc(OC(F)(F)F)cc1)c1ccc2nc[nH]c2c1 | n | n | n | n | n
Nn1c(COc2ccccc2F)nnc1SCC(=O)NC1CCS(=O)(=O)C1 (stereo unspecified) | n | n | n | x | n
CCOc1ccc(-c2nonc2NC(=O)c2ccco2)cc1 | n | 10µM | n | n | n
Cc1ccc(C(=O)OCC(=O)NNC(=O)c2cccs2)c(O)c1 | n | n | n | x | n
Cn1c(SCC(=O)Nc2ccc3nc(SCC(=O)N4CCCC4)sc3c2)nnc1-c1ccccc1 | n | 3.3µM | n | n | 9.3µM
COc1cccc(NC(=O)N(Cc2cc3cc(C)cc(C)c3[nH]c2=O)CC2COCCO2)c1 (stereo unspecified) | n | n | n | n | 9.28µM
C[C@@](Cc1ccccc1)(C(=O)O)N1C(=O)c2ccc(C(=O)O)cc2C1=O | x | n | n | x | n
Clc1ccc(CN2C3=NCCN3c3ccccc32)cc1Cl | n | n | n | n | u
Nc1ccc2c(c1)OC1(CCCC1)O2 | n | 4.15µM | n | n | n
